Broadly, the inhibition is the relative decrease from the control value, in per cent.

Hit rate of the full screen: of about 300,000 compounds, about 2,500 (0.83%) were called active. Rule as the data show it: active = inhibition above about 60%; inconclusive = no clear call, values can overlap the other calls; inactive = below that. The sample as a whole holds a higher share of actives than the screen did.

A short description of the experiment: MLPCN primary screen, SNCA 5' untranslated region (AID 1813).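 Also: H4 neuroglioblastoma cells stably carrying SNCA 5'UTR luciferase fusion; 0% = DMSO wells and 100% = positive control.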 The note with it: alpha-synuclein 5'UTR reporter, inhibitor activity; active compounds read high; tested at 7.5 µM.
Turning to `O=C(Oc1cccc(N2C(=O)C3C4c5ccccc5C(c5ccccc54)C3C2=O)c1)c1ccco1` (configuration not stated), the inhibition was 2.5% (inactive).
With `O=C1CCCc2c1[nH]c1ccc(Br)cc21`, the inhibition is 89% (active).
For `COc1cc(OC)cc(C(=O)NC2CCN(C(=O)N3c4ccccc4Sc4ccccc43)CC2)c1` the value was 47.3% (inactive); for `Cc1cn(C2C=CC(CO)O2)c(=O)[nH]c1=O` (configuration not stated), -0.0254% (inactive).
For `CC(C)(C)C(=O)Nc1ccc(C(=O)N/N=C/c2ccccc2OC(=O)c2ccc(Cl)cc2Cl)cc1` the value was 65.2% (active); for `O=C(O)c1cc2c(cc1NC(=O)c1c(F)cccc1Cl)OCCCO2`, 23.8% (inactive).
Then `CCCC[C@@H]1CN=C(N)N1CCc1cccc(F)c1`, with -1.65% (inactive).
As to `CCOC(=O)C1C(=O)NCC1c1ccccc1` (configuration not stated), the inhibition was -12.2% (inactive).
Regarding `O=c1c([N+](=O)[O-])cc(C(F)(F)F)cn1Cc1cccc(Cl)c1`, the inhibition is 17.2% (inactive).
As for `O=C(NCCOc1cccnc1)c1ccc(OC2CCN(Cc3ccccn3)CC2)cc1`, the inhibition was 95.3% (active).
Then `Cc1cc(C(=O)CCl)c(C)n1CC1COc2ccccc2O1` (configuration not stated), with 21.1% (inactive); and `CN(NC(=O)c1ccccc1F)c1nc(C(F)(F)F)nc2ccccc12`, with 39.8% (inactive); and `CC(C)(C)c1ccc(OC2=CS(=O)(=O)c3ccccc32)cc1`, with -110% (inactive).
Then `O=C1c2ccccc2C(=O)N1Cc1cc(-c2ccccc2Cl)no1`, with 15.2% (inactive).
For `CC(C)c1ccc(Cc2nnc(NCCCO)[nH]c2=O)cc1` the value was -13.1% (inactive); for `O=C(C1CC1)N1N=C(c2ccc(Br)cc2)CC1(O)C(F)(F)F` (configuration not stated), -12.3% (inactive).
Consider `COC(=O)CN1C(=O)N/C(=C/c2ccc(OC)c(C)c2OC)C1=O`, for which the inhibition is -8.7% (inactive).
Then `COc1ccc(N2CCN(C(=O)CNC(=O)c3ccc(Br)o3)CC2)cc1`, with 0.266% (inactive); and `O=C(c1ccc(Cl)cc1)N1N=C(c2ccccn2)CC1(O)C(F)(F)F` (configuration not stated), with 68.6% (active); and `Nc1nonc1-n1nnc(C(=O)N/N=C/c2cc(Br)ccc2O)c1CSC1=NCCS1`, with 94.1% (active).
Then `COc1ccc(NC(=O)CSc2ccc(-c3ccco3)nn2)c(OC)c1`, with 7.22% (inactive); and `Cc1cc(NC(=O)C(C)N2C(=O)c3ccccc3S2(=O)=O)no1` (configuration not stated), with -18.2% (inactive); and `COC(=O)c1cc(=O)n(-c2c(Cl)cc(C(F)(F)F)cc2Cl)[nH]1`, with 29.3% (inactive).
For `CSc1cc(C)n(-c2ccccc2C)c(=S)c1C(C)=O` the value was -18% (inactive); for `O=C(N/N=C/c1ccc(OC(=O)c2ccccc2Cl)cc1)c1ccc(O)cc1`, -1.64% (inactive); for `COc1ccc(CN2[C@@H](CC(=O)O)c3cc(F)ccc3S2(=O)=O)cc1`, -3.17% (inactive).
With `Cc1onc(-c2ccccc2Cl)c1C(=O)NCCn1ccc2ccccc21`, the inhibition was 29.7% (inactive).
Take `COc1ccc(-c2cc(=O)oc3cc(OCC(=O)N[C@@H](Cc4c[nH]c5ccccc45)C(=O)O)ccc23)cc1`: the inhibition was 9.25% (inactive).
As to `CCCCCCCCn1c2c(c(=N)c3c1CCC3)CCCC2`, the inhibition was 101% (active).
Turning to `Cc1nc2c(c(C)nn2-c2ccccc2)c(C)c1C`, the inhibition is -0.524% (inactive).
For the compound `CC(C)(C)c1ccc(Oc2ccc(N)cc2)cc1`, the inhibition is 112% (active).
For `COc1cc2ccccc2cc1C(=O)Nc1nc(C)c(C(C)=O)s1` the value was -106% (inactive); for `CC(C)(C)c1ccc(C(=O)NCc2ccco2)cc1`, -180% (inactive); for `COc1ccc(C)cc1N(CC(=O)N1CCCC1)S(=O)(=O)c1ccccc1`, -6.96% (inactive).
Then `COCCN1C(=O)C(=O)/C(=C(/O)c2ccc(S(=O)(=O)N3CCOCC3)cc2)C1c1ccc(OC)c(OC)c1` (configuration not stated), with 0.0342% (inactive); and `C/C(=N\NC(=O)c1ccccc1F)c1ccccn1`, with 83% (active); and `CCOC(=O)N1CCN(C(=O)c2ccccc2SCC(=O)NCC2CCCCC2)CC1`, with -17.7% (inactive).
Then `O=C(CCN1C(=O)c2ccncc2C1=O)Nc1cc(F)ccc1F`, with 10.3% (inactive); and `N#CC(C(=O)c1ccc(S(=O)(=O)N2CCCCCC2)cc1)c1nc2ccccc2[nH]1` (configuration not stated), with -4.96% (inactive); and `CC(=O)Nc1ccc(NC(=O)CCCNC(=O)c2ccc(Cl)cc2)cc1`, with 19.3% (inactive).
For `Cc1cc(N/N=C\c2ccc(Br)cc2)nc(-n2nc(C)cc2C)n1`, the inhibition was 25% (inactive).
Then `Cc1c(C(=O)N2CCCc3ccccc32)oc2ccccc12`, with -96.2% (inactive); and `CCOC(=O)c1cnc(-n2nc(C)cc2C)nc1Nc1cccc(C(C)=O)c1`, with 17.6% (inactive).
For the compound `CC(=O)NNC(=O)c1csc(Cc2c(Cl)sc3ccc(Cl)cc23)n1`, the inhibition was 67.1% (active).
Take `CCOC(=O)N1CCN(S(=O)(=O)c2ccc(Br)cc2)CC1`: the inhibition was -14.3% (inactive).
Then `CCOc1cc(N2CCOCC2)c(OCC)cc1NC(=O)COc1cccc2cccnc12`, with 88.8% (active); and `CSc1nnc2ccc(-c3ccc(C)cc3)nn12`, with 16.4% (inactive); and `CC[C@]1(O)CC2CN(CCc3c([nH]c4ccccc34)[C@@](C(=O)OC)(c3cc4c(cc3OC)N(C=O)[C@H]3[C@@](O)(C(=O)OC)[C@H](OC(C)=O)[C@]5(CC)C=CCN6CC[C@]43[C@@H]65)C2)C1` (some centres not stated), with 102% (active).
Then `COC(=O)C1=C(C)NC(=O)CC1c1ccccc1OC` (configuration not stated), with 2.02% (inactive).
Then `COc1ccccc1N=Cc1c(O)c2ccccc2oc1=O`, with 3.79% (inactive); and `O=c1[nH]c(NCCO)nnc1Cc1ccc(Cl)cc1`, with 6.74% (inactive); and `CCOc1cc2[nH]c(=S)n(Cc3ccc(C(=O)NCCOC)cc3)c(=O)c2cc1OCC`, with 13.8% (inactive).
Turning to `COc1ccc(CNC(=O)CSc2n[nH]c(N)n2)cc1OC`, the inhibition is 4.62% (inactive).
Then `CCOC(=O)C(C)Oc1cccc2c(=O)n(CC(=O)NCCc3ccc(OC)c(OC)c3)ccc12` (configuration not stated), with 12.9% (inactive); and `CC(C)S(=O)(=O)c1csc(NC(=O)Nc2ccc(Cl)cc2)c1Cl`, with -49.4% (inactive).
For `CCn1c(=O)c(C(=O)NCc2ccc3c(c2)OCO3)c(O)c2ccccc21` the value was 11.8% (inactive); for `CC(C)n1cnc2c(Nc3cccc(Cl)c3)nc(N(CCO)CCCO)nc21`, 64.7% (active); for `COC(=O)Cc1csc(Nc2c(C)n(C)n(-c3ccccc3)c2=O)n1`, 14.1% (inactive).
For `CCC(C)Cn1c(O)cc2nn(-c3nc4ccccc4s3)c(=O)c-2c1C` (configuration not stated) the value was 97.8% (active); for `Cc1c(C(=O)N2CCCc3ccccc32)sc2nc(-c3ccccc3)cn12`, -83.5% (inactive).
For the compound `C=CCOc1ccc(/C=C2\SC(=S)N(CCC(=O)O)C2=O)cc1`, the inhibition is 80% (active).
For `COc1ccc(C/C(C)=N/NC(=O)c2ccncc2)cc1` the value was 6.51% (inactive); for `CCO[C@H]1OC(C(=O)N2CCN(Cc3ccccc3)CC2)=C[C@@H](c2cn(C(C)=O)c3ccccc23)[C@@H]1CCCO`, 14.2% (inactive); for `COc1ccc(-c2cn3ccc(C)cc3n2)cc1`, 92.2% (active).
Then `COc1ccccc1Cn1c(=S)[nH]c2cc(C(=O)N3CCN(C)CC3)ccc2c1=O`, with 30.1% (inactive); and `O=S(=O)(NCc1ccc(Cl)cc1Cl)c1cccs1`, with -22.7% (inactive); and `O=C(NCCN1C(=O)C2C3C=CC(C3)C2C1=O)Nc1ccccn1` (configuration not stated), with -5.4% (inactive).
Then `O=C(COC(=O)c1ccc(NS(=O)(=O)c2cccs2)cc1O)Nc1ccc(F)cc1`, with 7.94% (inactive); and `Nc1cc(N2CCCCCC2)c2nonc2c1[N+](=O)[O-]`, with 11% (inactive).
On to `C=CCn1c(C)cc(C(=O)CN2C(=O)c3ccccc3C2=O)c1C`, for which the inhibition is 47.1% (inactive).
Then `COc1ccc(Br)c2c1C(=O)CC2`, with 8.26% (inactive).
For `Brc1ccc2c(c1)[C@H]1OCC[C@H]1[C@@H](c1cccs1)N2`, the inhibition is 72.2% (active).
Then `CC(C)CN(C(=O)c1ccc2c(c1)OCO2)C1CCS(=O)(=O)C1` (configuration not stated), with -8.68% (inactive).
For `CCOC(=O)C(C)n1cnc2c(nnn2-c2cccc(OC)c2)c1=O` (configuration not stated) the value was -35.8% (inactive).
Consider `Cc1ccc(CSCCNC(=O)CN(c2ccc(F)cc2)S(C)(=O)=O)cc1`, for which the inhibition is 14.7% (inactive).
Regarding `C=CCOc1ccc(/C=C/C(=O)OCC(=O)NC(C)c2ccc(F)cc2)cc1` (configuration not stated), the inhibition was 5.96% (inactive).
With `COc1ccc(CCNC(=O)CN(C)S(=O)(=O)c2ccc3nc(C)sc3c2)cc1OC`, the inhibition is -0.864% (inactive).
Then `CCCCOc1ccc(C(=O)NN2CCN(C)CC2)cc1`, with 1.5% (inactive).
Turning to `COc1cccc(C(=O)n2ccc(-c3cccs3)n2)c1`, the inhibition is 2.56% (inactive).
Turning to `Cc1ccc(CN2CCNC(=O)C2CC(=O)NCc2csc(C(C)C)n2)cc1` (configuration not stated), the inhibition was 9.72% (inactive).
In the case of `CCCOc1ccccc1C1CC(=O)Nc2cc3c(cc21)OCO3` (configuration not stated), the inhibition was 111% (active).
For the compound `COc1ccc(Cc2nnc(N/N=C/c3ccccc3O)[nH]c2=O)cc1OC`, the inhibition is 91.4% (active).
As to `C/C(CC(=O)Nc1ccc(N(C)C)cc1)=N\NC(=O)c1ccccc1F`, the inhibition is -40.2% (inactive).
`CCC1(CC)C(=O)C2=C3C1[C@H](C(=O)OC)C=C(C(=O)OC)C[C@H]3[C@H]1C(=O)N(Cc3ccccc3)C(=O)[C@H]1[C@H]2C` (some centres not stated): the inhibition was 6.19% (inactive).
Consider `CCOc1cc2[nH]c(=S)n(Cc3ccc(C(=O)N4CCN(C)CC4)cc3)c(=O)c2cc1OCC`, for which the inhibition is 86.1% (active).
For `CC1(C)OC(=O)N2CCc3ccccc3C21C` (configuration not stated) the value was -10.7% (inactive); for `Oc1ccc(N=Nc2nccs2)c(O)c1`, 24.3% (inactive); for `Cc1ccc(SCc2c(C(=O)N/N=C/c3cccnc3)nnn2-c2nonc2N)cc1`, -2.9% (inactive).
For `O=C(NC1CCCC1)C(c1ccc(N2CCOCC2)cc1)N(C(=O)c1ccco1)c1ccccc1F` (configuration not stated), the inhibition was -5.34% (inactive).
For `COc1c(C)c2c(c(O)c1C/C=C(\C)CCC(=O)O)C(=O)OC2` the value was 76.6% (active).
On to `O=C(CN1C(=O)c2ccccc2S1(=O)=O)N1CCc2ccccc21`, for which the inhibition is 93.5% (active).
Then `COCC(=O)N=Nc1c(O)[nH]c2ccccc12`, with 3.62% (inactive); and `CCCCN(C(=O)c1ccc(C)o1)c1c(N)n(CCCC)c(=O)[nH]c1=O`, with 11.8% (inactive).
For `COc1cc(NC(=O)C2=C(C)OCCS2)c(Cl)cc1C(=O)NCCN1CCN(C)CC1` the value was -14% (inactive).
For `OCCN1CCN(c2nnc(-c3ccccc3)c3ccccc23)CC1` the value was 18.9% (inactive).
On to `CC(=O)Nc1nc2ccccc2n1Cc1ccc(C)cc1`, for which the inhibition is 48.2% (inactive).
Then `CCOc1cc(NC(=O)c2ccccc2C(=O)O)c(OCC)cc1NC(=O)c1ccccc1F`, with 11.7% (inactive).

The record behind these values is PubChem BioAssay AID1813 (Broad Institute, 2009).
